This is a sample that favours compounds with a hit; in the whole collection about 18% have one here.
PLK1 PBD inh: qHTS for Inhibitors of PLK1-PDB (polo-like kinase 1 - polo-box domain): Primary Screen. AID 720504, 2013. Serine/threonine-protein kinase PLK1 (Homo sapiens), P53350. actives 2.8% (n = 360,000). Plk1 PBD binding of FITC phosphopeptide, fluorescence polarization. Potency, µM, without a hit: max response, negative = inhibition, actives largely listed as inhibitors; also: series mostly up to about 57 µM; nearly all actives have a fitted effect of over 65% in size
GCN5L2 inh: qHTS Assay for Inhibitors of GCN5L2; Histone acetyltransferase KAT2A (Homo sapiens), Q92830; GCN5L2 HAT assay, ThioGlo1 CoA-SH fluorescence; Potency, µM (series often up to 58.9 µM), inactives show top-dose activity change, negative = inhibition, usual class: inhibitors; actives 0.21% (n = 390,000); AID 504327, 2011
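Free CoA generated was detected with ThioGlo1 (50uM) fluorescence at Ex340nm/Em540nm, read immediately and after 20 min at room temperature. Enzyme, 20 nM in HEPES pH 7.5 buffer, saw compounds 15 min before adding 75uM H3(1-25) peptide and 70uM acetyl-CoA.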
VDR inhibitor: Inhibitors of the vitamin D receptor (VDR): qHTS; Vitamin D3 receptor (Homo sapiens), P11473; VDR-SRC2-3 peptide fluorescence polarization, 2 h; Potency, µM, for inactives: max response, negative = inhibition, actives largely listed as inhibitors; actives 0.93% (n = 400,000)
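After 23 nl compound addition and a short centrifugation, plates sat for 2 hours at ambient temperature; polarization of fluorescence then indicated loss of VDR binding to peptide SRC2-3.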
DT40 TDP1 CPT: qHTS for Inhibitors of human tyrosyl-DNA phosphodiesterase 1 (TDP1): qHTS in cells in presence of CPT; AID 686979, 2013; Potency, µM (highest dose often 46.2 µM), without a hit: at the highest dose activity change, negative = growth inhibition, actives largely listed as inhibitors; actives 12% (n = 420,000); chicken DT40 Tdp1-/-;hTDP1 cells + 20 nM CPT, ATP luminescence, 48 h; also: nearly all actives have a fitted effect of over 55% in size
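Cell growth measured by CellTiter-Glo luminescence after a minimum 48 h, 37 C compound exposure with 20 nM CPT in Tdp1-knockout DT40 cells stably expressing hTDP1, seeded 400/well; qHTS titration format.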
TDP1 block: qHTS Assay for Inhibitors of Tyrosyl-DNA Phosphodiesterase (TDP1); Tyrosyl-DNA phosphodiesterase 1 (Homo sapiens), Q9NUW8; recombinant TDP1, AlphaScreen DNA substrate cleavage; Potency, µM (top dose mostly 130 µM), inactives show top-dose activity change, negative = inhibition, most hits filed as inhibitors; actives 0.28% (n = 350,000); AID 485290, 2010; also: nearly all actives have a fitted effect of over 40% in size
Target sequence (Q9NUW8 whole entry, looked up): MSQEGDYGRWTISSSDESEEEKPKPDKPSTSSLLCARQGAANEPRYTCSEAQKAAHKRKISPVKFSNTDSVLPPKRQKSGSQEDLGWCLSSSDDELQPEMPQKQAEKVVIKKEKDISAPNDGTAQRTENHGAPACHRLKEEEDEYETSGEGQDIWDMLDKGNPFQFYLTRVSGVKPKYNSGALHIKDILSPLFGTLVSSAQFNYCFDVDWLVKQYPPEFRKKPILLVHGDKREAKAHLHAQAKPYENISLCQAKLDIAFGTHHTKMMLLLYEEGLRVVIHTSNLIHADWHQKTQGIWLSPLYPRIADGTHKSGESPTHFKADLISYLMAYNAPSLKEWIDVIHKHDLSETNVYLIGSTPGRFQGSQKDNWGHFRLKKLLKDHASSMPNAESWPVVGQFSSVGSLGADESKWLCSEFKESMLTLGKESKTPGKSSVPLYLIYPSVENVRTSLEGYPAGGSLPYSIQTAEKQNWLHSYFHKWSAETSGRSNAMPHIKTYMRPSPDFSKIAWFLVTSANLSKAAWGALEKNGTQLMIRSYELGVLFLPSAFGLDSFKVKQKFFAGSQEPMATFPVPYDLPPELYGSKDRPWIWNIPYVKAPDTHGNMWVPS
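Recombinant human Tdp1 (E. coli-expressed, 1 nM final) preincubated with compounds 15 min at room temperature, then 5'-biotin/3'-phosphotyrosine-FITC DNA substrate (15 nM final) added for 5 min. AlphaScreen beads (10 ug/ml final) added 10 min; cleavage lowers signal.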
DT40 TDP1 no CPT: qHTS for Inhibitors of human tyrosyl-DNA phosphodiesterase 1 (TDP1): qHTS in cells in absence of CPT. DT40 Tdp1-/- hTDP1 cells, no CPT, ATP luminescence, 48 h. Potency, µM (doses to about 46.2 µM), inactives show at the highest dose activity change, negative = growth inhibition, hits mostly inhibitors. actives 15% (n = 420,000); also: nearly all actives have a fitted effect of over 55% in size
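Compound effects on proliferation are scored in DT40 Tdp1-/-;hTDP1 cells in the absence of CPT. ATP levels (CellTiter-Glo luminescence) are recorded after a ≥48 hr, 37 °C incubation.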
* = called active by the depositor; ? = inconclusive; . = no result given; [ ] = remark or other dose. Calls follow the shape of the dose curve; as a rule, active = well fitted curve in the direction sought with a large enough effect; inconclusive = small, poorly fitted or top-dose-only effect, or another doubt; inactive = no such curve, though single readings can be large; an effect the other way counts as inactive or inconclusive. % is scaled to controls: 0 for no effect and ±100 for the full control effect; potency is read from the fitted curve at half-maximal effect.

SMILES | PLK1 PBD inh | GCN5L2 inh | VDR inhibitor | DT40 TDP1 CPT | TDP1 block | DT40 TDP1 no CPT
COc1ccc(NC(=O)c2c(NCc3cccc(F)c3)sc3c2CCC3)c(OC)c1 | . | -2.9% | -5.7% | 13µM* | 4.7% | 10.3µM*
O=C1CCCc2cc3c(cc21)CC1(C3)Cc2cc3c(cc2C1)C(=O)CCC3 | -5.2% | 4.9% | -17.9% | 3.66µM* | 3.8% | 4.61µM*
COc1cc(Cl)c(C)cc1NC(=O)c1ccc(CN2C(=O)CCn3nc(C)cc32)cc1 | . | 0.6% | 2.4% | -13.7% | 5.6% | -20.9%
CCc1ccc(S(=O)(=O)NCc2nc3cccnc3n2Cc2ccccc2Cl)cc1 | . | -14.4% | 10.6% | ? | 6.6% | 14.6µM*
C/C(=N\Nc1cccc2cccnc12)c1ccc[nH]1 | 1.4% | -11.1% | 4.1% | 2.59µM* | 11.8% | 4.61µM*
COc1ccc(CC(=O)Nc2nc(OCC(F)(F)F)cnc2-c2ccc(Cl)cc2Cl)cc1 | -1.0% | . | . | ? | . | ?
CC(C)CN1CCC2(CC1)CCN(S(=O)(=O)c1ccccc1)CC2 | . | -5.9% | -9.1% | ? | . | 23.1µM*
COc1cc(N/C(N)=N/c2nc(C)cc(C)n2)c(OC)cc1Cl | -6.9% | -1.2% | -8.5% | 14.6µM* | -3.7% | 18.4µM*
Cc1ccnc2ccc(-c3nc4ccccc4o3)cc12 | 0.1% | -14.6% | -2.3% | 20.6µM* | 0.0% | 10µM*
CCOC(=O)c1sc(NC(=O)c2cc3nc(-c4ccccc4)cc(C(F)(F)F)n3n2)c(C(=O)OCC)c1C | . | 0.8% | 6.8% | -19.8% | 1.9% | -19.5%
O=C1CCCN2N=C(SCC(=O)Nc3nccs3)SC2=N1 | -11.3% | 1.9% | -7.1% | -4.5% | 44.7µM* | -10.3%
O=C(O)c1cnc(-c2ccccc2)nc1Sc1ccc(Cl)cc1Cl | 26.7µM* | -9.1% | ? | 22.1% | 5.9% | -16.2%
CC(=O)n1cc([C@@H]2C=C(C(=O)N3CCN(Cc4ccccc4)CC3)O[C@H](OCc3ccc(CO)cc3)C2)c2ccccc21 | 8.2% | -5.6% | -6.7% | 8.2µM* | 6.4% | 8.2µM*
Cc1oc(-c2ccc(C(=O)NCc3ccccc3F)cc2)nc1COc1ccccc1 | . | -1.1% | 13.2% | ? | 2.8% | ?
Cc1ccc(NC(=O)CN2c3cccc4cccc(c34)S2(=O)=O)cc1S(=O)(=O)N1CCOCC1 | -6.4% | -5.9% | -11.1% | ? | 0.6% | 18.4µM*
C#CCOc1ccccc1CNC1CCN(Cc2ccccc2)CC1 | -14.9% | 2.5% | -6.4% | ? | . | 20.6µM*
O=C(O)CC(NC(=S)NCc1ccccc1)C(=O)O (centres undefined) | -7.3% | 82.8% | 0.7% | -44.8% | 3.4% | ?
COCOCCn1cc(CN2CCS(=O)(=O)N(Cc3ccc(-c4ccncc4)cc3)C(C(C)C)C2=O)nn1 (centres undefined) | -0.8% | . | . | -99.2% | . | -98.4%
Cc1ccc(N(CC(O)CN2CCCCC2)S(=O)(=O)c2ccc(C)cc2)cc1 (centres undefined) | -5.5% | -6.7% | -11.2% | 3.4% | . | -3.5%
CCOc1ccc(CC(=O)NCCS(=O)(=O)N2CCN(c3ccccc3OC)CC2)cc1 | . | 2.1% | 5.8% | 11.6µM* | -1.8% | 20.6µM*
CCn1c(CN2CCC(C)CC2)nc2cc(NC(=O)COc3ccc([N+](=O)[O-])cc3)ccc21 | . | -7.9% | 8.2% | -20.2% | 2.6% | -19.0%
Cn1nc(C(F)(F)F)c(C(=O)Nc2cccc(Cl)c2)c1Cl | -7.7% | -3.0% | -10.8% | -29.5% | 2.9% | ?
CCN(CCCn1c(=S)[nH]c2ccc(N3CCOCC3)cc2c1=O)c1ccccc1 | -9.6% | -8.2% | -10.3% | 11.6µM* | 4.9% | 20.6µM*
COc1cc(-c2ccc(NC(=O)NC3CC3)c(OC)c2)ccc1NC(=O)NC1CC1 | . | -4.7% | . | . | 2.9% | .
CC1(C(=O)NS(=O)(=O)c2cccs2)CCN1C(=O)Cc1ccccc1 (centres undefined) | -2.8% | . | . | -0.4% | . | 1.7%
SMILES | PLK1 PBD inh | GCN5L2 inh | VDR inhibitor | DT40 TDP1 CPT | TDP1 block | DT40 TDP1 no CPT
Cn1nccc1C(=O)Nc1ccn(C23CC4CC(CC(C4)C2)C3)n1 | -3.8% | -6.0% | -13.3% | 20.6µM* | 3.2% | 14.6µM*
CCC(CO)Oc1cc(NCc2cccc(C(F)(F)F)c2)c2ncn(C(C)C)c2c1 (centres undefined) | -5.8% | -0.1% | -10.5% | 16.4µM* | 6.4% | ?
C#C[C@]1(O)CC[C@@H]2[C@H]3CCC4=CCCC[C@@H]4[C@@H]3CC[C@@]21C | . | -11.7%[21.4 µM] | -0.9% | . | 4.3%[56.1 µM] | .
CC(C)(C)NC(=O)NC(=O)COC(=O)CNS(=O)(=O)/C=C/c1ccccc1 | 1.5% | -0.6% | -5.1% | 5.8% | 2.6% | -20.5%
Cc1cc(C)cc(N2C(=O)CC(Sc3nnnn3-c3ccccc3)C2=O)c1 (centres undefined) | ? | 0.4% | 21.5% | 2.59µM* | 1.9% | 5.17µM*
COc1ccc(C#Cc2ccc3c(c2)O[C@@H](CN(C)C(=O)Nc2cccc(OC)c2)[C@H](C)CN([C@@H](C)CO)S3(=O)=O)cc1 | 19.8% | . | . | -24.3% | . | 18.4µM*
COc1cc(S(=O)(=O)N(Cc2ccc(C)cc2)C2CCCCC2)ccc1-n1cnnn1 | -1.7% | -9.4% | 0.9% | ? | 0.0% | 23.1µM*
Cc1cc(C)nc(SCC(=O)c2ccc(O)c(O)c2)n1 | -11.8% | 47.1% | 8.5% | ? | . | ?
CCn1c(CSCc2ccc(C)cc2)n[nH]c1=S | -4.8% | -0.7% | 19.2% | -0.4% | . | ?
CN(C)CC/C=C1\c2ccccc2COc2ccc(CC(=O)O)cc21 | . | -22.8% | 0.1% | . | 4.3% | .
COc1ccc(C(=O)Cn2c(Br)nc3c2c(=O)n(C)c(=O)n3C)cc1 | -7.9% | -4.6% | 5.8% | 13µM* | 4.1% | 23.1µM*
COC(=O)c1c(NC(=O)/C(C#N)=C/c2ccccc2)sc2c1CCC2 | . | -3.2% | ? | 7.7% | 1.9%[2.28 µM] | 2.0%
COc1ccc(S(=O)(=O)NCc2ccccn2)cc1NC(=O)c1ccccc1 | -9.7% | -3.5% | 0.5% | 4.61µM* | 10.9% | 4.11µM*
COc1ccc(NC(=O)C2Cc3c(-c4cccc(C(N)=O)c4)ccnc3O2)cc1 (centres undefined) | 4.8% | . | . | 5.8µM* | . | 3.66µM*
CCn1cc(C(=O)N2CCc3ccccc32)c(=O)c2cc(S(=O)(=O)N3CCCC3)ccc21 | 6.5% | -9.7% | -9.1% | -21.3% | 5.3% | -11.5%
O=C(Nc1nc(-c2ccc3c(c2)OCCO3)cs1)C1CC(=O)N(c2ccc3c(c2)OCCO3)C1 (centres undefined) | . | . | -9.9% | 11.2µM* | 3.4% | ?

Compound activity: PubChem BioAssay, National Center for Advancing Translational Sciences (NCATS)
